Neddyl block – cullin neddylation inhibition. AID 651699. 360,000 compounds, 0.58% hits. P61081+Q13564. inhibition, % at 25 µM. TR-FRET cullin neddylation, biochemical; in the data active = inhibition above about 36%
HDAC3 inhib – inhibitors of human histone deacetylase 3 | recombinant HDAC3, fluorogenic peptide/trypsin coupled, fluorescence | inhibition, % at 8.3 µM | 320,000 compounds, 0.15% hits | AID 2718; in the data active = inhibition above about 26%, passing the limit was not always enough; inconclusive = no clear call, values can overlap the other calls
Target sequence (O15379 whole entry, looked up): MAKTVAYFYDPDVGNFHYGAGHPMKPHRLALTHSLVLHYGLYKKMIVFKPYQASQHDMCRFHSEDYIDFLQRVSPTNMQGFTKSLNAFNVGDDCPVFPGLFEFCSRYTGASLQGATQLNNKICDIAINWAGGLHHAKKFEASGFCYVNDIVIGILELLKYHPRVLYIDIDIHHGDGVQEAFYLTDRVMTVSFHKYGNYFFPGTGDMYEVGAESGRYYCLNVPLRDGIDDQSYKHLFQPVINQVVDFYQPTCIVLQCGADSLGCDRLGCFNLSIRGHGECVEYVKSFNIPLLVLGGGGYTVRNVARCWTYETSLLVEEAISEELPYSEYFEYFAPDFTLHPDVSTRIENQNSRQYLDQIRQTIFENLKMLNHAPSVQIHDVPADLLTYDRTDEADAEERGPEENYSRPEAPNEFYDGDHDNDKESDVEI
H9c2 protect – protects H9c2 cardiomyocytes from peroxide injury. H2O2 injury protection, ATPLite, 2 h. protection from H2O2 cell death, % at 20 µM. 360,000 compounds, 0.63% hits;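 active = compounds giving at least 50% protection of heart cells from peroxide-induced death in the single-dose screen, raw or plate-pattern-corrected value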;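 note: 0% = DMSO wells with peroxide and 100% = DMSO wells without peroxide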
GRK2 aptamer HTS – human GRK2 inhibition via aptamer displacement. inhibition of aptamer binding, % at 10 µM. bead flow cytometry, FAM-aptamer displacement from GRK2. 330,000 compounds, 0.59% hits. P25098;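 active = inhibition of aptamer binding above 40%, roughly 3 SD of noise, on plates passing a quality check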;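 note: median bead fluorescence of bound FAM aptamer so fluorescent compounds give negative values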
GRK2 inh confirm – confirmation of human GRK2 inhibitors displacing RNA aptamer. shares compounds with GRK2 aptamer HTS. bead-bound GRK2, FAM-aptamer displacement, flow cytometry. aptamer displacement, % at 10 µM. 2,000 compounds, 4% hits;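 active = aptamer displacement above 40%, near three times the noise of non-fluorescent compounds, on plates passing quality checks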;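 note: negative values mostly reflect intrinsic compound fluorescence rather than true enhancement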
Aptamer quench 1 – quenches fluorescent RNA aptamer, GRK2 hit artifact. shares compounds with GRK2 aptamer HTS. Fluorescent RNA aptamer beads, quenching, flow cytometry; active compounds read high. fluorescence change (kMESF span), kMESF (test concentration not listed). 110 tested, under 10 active. AID 504521;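 active = compounds whose bead fluorescence drops by more than 37 kMESF across the dose range, marking them as dye quenchers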
FAM quench CP1 – aptamer fluorescence quenching in GRK2 counter-screen. shares compounds with GRK2 aptamer HTS. Carboxyfluorescein RNA aptamer on beads, flow cytometry quenching; active compounds read low. fluorescence response (% of DMSO), % at 10 µM. 2,000 tested, under 10 active. AID 504580;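 active = compounds that quench the bead-bound fluorescent RNA probe, cutting fluorescence to under half of the solvent control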;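 note: counterscreen run without GRK2 so only probe quenching by compound is measured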
GRK2 confirm 2 – human GRK2 inhibition confirmation, cherry pick 2; inhibition of aptamer binding, % at 10 µM; shares compounds with GRK2 aptamer HTS; 360 tested, under 10 active; bead-bound GRK2, FAM-aptamer displacement, flow cytometry;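 active = inhibition of aptamer binding above 40%, about triple the noise seen with nonglowing compounds, on plates passing quality control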;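 note: negative values mostly come from compounds that fluoresce themselves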
FAM quench SP – quenches fluorescent RNA aptamer, GRK2 hit artifact. 360 tested, under 10 active. carboxyfluorescein RNA aptamer beads, flow cytometry quenching; active compounds read low. fluorescence response vs DMSO, % at 10 µM. shares compounds with GRK2 aptamer HTS;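 active = response vs DMSO under 50%, meaning signal dropped by over half, treated as fluorescence quencher; inconclusive = no clear call, values can overlap the other calls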;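 note: labelled aptamer on streptavidin beads without GRK2 as a quench counter-screen; 100% = bead fluorescence of DMSO wells and lower means quenching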
FAM quench PS1 – aptamer fluorescence quenching in GRK2 powder counter-screen; shares compounds with GRK2 aptamer HTS; Bead-bound FAM RNA aptamer fluorescence quenching, flow cytometry; active compounds read low; fluorescence ratio to DMSO, % at 11.1 µM; 35 tested, under 10 active;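 active = compounds that dim the fluorescent label, raw bead signal shifting by over 33 units between lowest and highest dose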
* marks the source's active call; other numbers are inactive results; ? = inconclusive; nt = not tested or not shown. The list is not random: actives were taken first. Their share in the collection is about 1.8%.

SMILES	Neddyl block	HDAC3 inhib	H9c2 protect	GRK2 aptamer HTS	GRK2 inh confirm	FAM quench CP1	others
O=C(NNC(=S)NCc1ccco1)c1ccc(Cl)s1	1.4	-5.3	-11.2	0.0	nt	nt
Cc1ccc(NC(=O)CN2C(=O)N/C(=C/c3cccn3-c3ccc(C(=O)O)cc3)C2=O)cc1	-3.9	6.2	11.3	96.0*	86.1*	94.5	Aptamer quench 1=-0.9
C#CCOCCOCCOCCNc1nc(N2CCOCC2)nc(N2CCN(C(=O)[C@H](CO)n3cc([C@@H](N)C(C)C)nn3)CC2)n1	1.5	-3.3	-3.1	74.0*	nt	nt	GRK2 confirm 2=-19.3;FAM quench SP=100.0
Cc1c(C(=O)N2CCCCCC2)c(S(=O)(=O)Nc2cccc(F)c2)c(C)n1C	1.6	3.4	-4.5	3.0	nt	nt
COc1cc(/C=C2/SC(=S)N(C)C2=O)ccc1OC(=O)c1ccco1	-28.5	-0.2	0.4	5.0	nt	nt
O=C(Nc1ccc(F)cc1F)c1noc2c1CCC2	-2.1	8.6	-5.8	59.0*	12.8	101.8
CN(C)CCn1cnc2c1c(=O)[nH]c(=O)n2Cc1ccccc1	4.8	6.4	8.2	3.0	nt	nt
O=c1c2c(nc3c(-c4ccccc4)c[nH]n13)CCC2	nt	-10.4	10.9	0.0	nt	nt
Cn1cnc(Sc2ncnc3nc[nH]c23)c1[N+](=O)[O-]	-27.6	9.0	0.8	96.0*	-1.3	94.3
COCCn1c(SCC(=O)Nc2cccc(C)c2)nnc1C(C)C	-4.0	-1.2	-1.3	41.0*	nt	nt	GRK2 confirm 2=5.1;FAM quench SP=100.0
O=C(O)c1ccc(S(=O)(=O)c2ccc3c(c2)C(=O)N(c2ccc(Br)cc2)C3=O)cc1	-33.5	0.5	2.0	2.0	nt	nt
O=C(CN1C(=O)COc2ccc(S(=O)(=O)N3CCOCC3)cc21)Nc1cccc(Cl)c1	0.5	-4.3	3.4	66.0*	-5.1	100.6
CCCc1cc(=O)oc2c(C)c(OCC(=O)NCCN3CCOCC3)ccc12	28.6	-6.6	2.7	0.0	nt	nt
Cc1ccc(-c2c(C#N)c(N)n(-c3ccc(C)cc3)c(=O)c2C#N)cc1	-15.3	-0.9	-7.1	42.0*	-6.5	129.4
Cc1cc(-c2nn3c(-c4ccccc4)nnc3s2)c2ccccc2n1	-22.1	4.8	64.3*	1.0	nt	nt
O=[N+]([O-])c1ccccc1/C=C/C=N/Nc1ccc(S(=O)(=O)Nc2ccc(Cl)cc2)cc1[N+](=O)[O-]	-33.6	-6.7	-14.6	0.0	nt	nt
COc1cccc(Nc2nc(C(N)CCc3ccccc3)cs2)n1 (stereo not drawn)	5.7	nt	-12.8	nt	nt	nt
O=C1C(=O)c2ccc(-c3ccccc3)cc2-c2ccccc21	-95.0	1.1	-23.7	66.0*	14.6	104.7
CCCOC(=O)Nc1nc2ccccc2o1	6.0	nt	-9.4	7.0	nt	nt
C=CC[C@H](CC(=O)OC(C)(C)C)C(=O)OC[C@@H]1CCCN1C(=O)[C@@H](CC=C)CC(=O)N[C@H](CO)Cc1ccccc1	-19.0	14.4	7.8	0.0	nt	nt
Cc1onc(-c2ccccc2)c1C(=O)N1CCC(C)(C(=O)NS(=O)(=O)C2CC2)C1 (stereo not drawn)	-1.6	nt	7.5	nt	nt	nt
Cc1ccc(-c2ccc(CN3C(C(C)C)C(=O)N(Cc4cn(CCC5OCCO5)nn4)CCS3(=O)=O)cc2)c(C)c1 (stereo not drawn)	-0.9	nt	0.2	nt	nt	nt
COc1ccccc1NC(=S)N1C2CCC1CC(NC(=O)NC13CC4CC(CC(C4)C1)C3)C2 (stereo not drawn)	-1.0	-5.1	-4.4	46.0*	0.7	91.7
[O-][n+]1cccc2cccc(O)c21	8.3	nt	8.7	nt	nt	nt
Cc1nc(-c2ccc(S(=O)(=O)N3CCCCCC3)cc2)cs1	-2.4	1.8	-24.4	0.0	nt	nt
SMILES	Neddyl block	HDAC3 inhib	H9c2 protect	GRK2 aptamer HTS	GRK2 inh confirm	FAM quench CP1	others
Cc1ccc(NC(=O)CCS(=O)(=O)c2ccc3c(c2)NC(=O)C(C)S3)cc1Cl (stereo not drawn)	-11.3	6.7	-2.3	2.0	nt	nt	GRK2 confirm 2=-1.6;FAM quench SP=99.0
CCCCN(C(=O)CSc1ncn[nH]1)c1c(N)n(Cc2ccccc2)c(=O)[nH]c1=O	12.3	4.6	2.3	3.0	nt	nt
Cc1cc(C)n2nc(C(=O)N3CCCC(Nc4ccc(F)c(F)c4)C3)cc2n1 (stereo not drawn)	-147.5	7.4	7.9	85.0*	nt	nt	GRK2 confirm 2=8.5;FAM quench SP=102.0
CC(=O)N1c2ccc(S(=O)(=O)NCC3CCC(C(=O)Nc4cccc(C)n4)CC3)cc2CC1C (stereo not drawn)	-0.7	5.3	-8.8	0.0	nt	nt
CCOc1ccccc1NC(=S)N1C2CCC1CC(NC(=O)NC13CC4CC(CC(C4)C1)C3)C2 (stereo not drawn)	-6.4	-2.8	2.5	3.0	nt	nt
COc1ccc(C(=O)NCc2ccc3c(c2)cc(C)n3C)cc1OC	-194.7	-3.7	5.9	5.0	1.0	96.1
Cc1ccc(C(=O)OCc2c(C)noc2C)cc1NC(=O)c1ccco1	-0.6	1.9	2.5	1.0	-2.2	96.4
CC(=O)N(C(C)=O)c1ccc2nc(C)[nH]c(=O)c2c1	5.0	-3.5	4.3	0.0	nt	nt
O=C(CSc1nc2ccccc2c(=O)n1-c1ccccc1)NC(=O)CN1CCCC1=O	3.9	1.3	7.8	70.0*	49.8*	103.2	Aptamer quench 1=12.2;GRK2 confirm 2=28.1;FAM quench SP=100.0;FAM quench PS1=96.0
CN(c1ccccc1)S(=O)(=O)c1ccc(C(=O)N2CCCC2)cc1	2.0	-3.7	4.1	58.0*	0.1	100.9
COc1ccccc1-c1nc(C#N)c(N2CCC(Cc3ccccc3)CC2)o1	nt	-12.8	-21.4	3.0	nt	nt
CCCn1c(NC(=O)c2cccc(S(=O)(=O)N3CCCC3)c2)nc2ccccc21	35.4	-6.1	99.1*	0.0	nt	nt
Cc1ccc(Cl)cc1C1=CC(=O)C[C@H](c2ccc(F)cc2)C1	-9.3	9.9	-18.6	64.0*	3.1	110.2
O=C1NC(Cc2ccc(O)cc2)c2nc3cc(F)c(F)cc3c(=O)n2-c2cc3ccccc3cc21 (stereo not drawn)	-17.2	nt	17.5	nt	nt	nt
COc1cc(NC(=O)c2cccc([N+](=O)[O-])c2)ccc1NC(=O)c1ccco1	-37.8	12.8	4.2	0.0	nt	nt
O=C(NCc1ccccc1)c1cccc(NC(=O)c2ccco2)c1	-1.6	-4.0	11.3	2.0	1.9	93.5
Cc1occc1C(=O)NCc1cccc(CNC(=O)c2ccoc2C)c1	6.5	4.0	1.7	47.0*	-0.1	98.2
OCC[C@H]1C[C@@H](O)[C@H](O)[C@]2(CCCCO2)O1	3.4	0.3	2.3	6.0	nt	nt
NC(=O)N/N=C/c1cn(CC(=O)Nc2ccc(F)cc2)c2ccccc12	-15.7	5.7	1.4	0.0	nt	nt
CN(C)CCCn1cnc2c1c(=O)[nH]c(=O)n2Cc1ccccc1	8.0	5.0	14.6	99.0*	-0.5	92.3
O=C(NCc1ccc(F)cc1)C1CCCN(S(=O)(=O)c2ccc(-n3cnnn3)cc2)C1 (stereo not drawn)	2.8	4.0	-1.7	2.0	3.4	98.9
CN(C)CC1CCCCC1OC(=O)c1ccc(Cl)cc1 (stereo not drawn)	4.3	-5.9	-1.5	0.0	nt	nt

High-throughput results from PubChem BioAssay.
